PubChem BioAssay (NCATS)
Records with an inconclusive call do not appear. A call without a number means that no potency is given here. The source made the active and inactive calls. The call rests on the fitted dose curve; in most records, active means well fitted curve in the direction sought with a large enough effect; inconclusive means small, poorly fitted or top-dose-only effect, or another doubt; inactive means no such curve, though single readings can be large; an effect the other way counts as inactive or inconclusive.

Legend:
[1] = Quantitative High-Throughput drug screen in 47 multiple myeloma cell lines against the NCATS MIPE library collection: JIM1_ECACC cell viability assay (AID 1918964)
Outline: (§1)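 Primary qHTS used for cherry-picking: cells at 500/well, library compounds for 48 h (37C, 5% CO2), luminescent ATP assay.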

[2] = Quantitative High-Throughput drug screen in 47 multiple myeloma cell lines against the NCATS MIPE library collection: INA6_PLB cell viability assay (AID 1918965; further: nearly all actives have a fitted effect of over 55% in size; further: potency means the concentration at half of the fitted maximal effect)
Outline: (§2)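 Viability readout: CellTiter-Glo luminescence following 5 min room-temperature incubation with reagent. Prior exposure: 48 h, 37C, humidified 5% CO2, 500 cells per well.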

[3] = Quantitative High-Throughput drug screen in 47 multiple myeloma cell lines against the NCATS MIPE library collection: H1112_PLB cell viability assay (AID 1918967; further: nearly all actives have a fitted effect of over 30% in size; further: potency means the concentration at half of the fitted maximal effect)
Outline: as §1

[4] = Quantitative High-Throughput drug screen in 47 multiple myeloma cell lines against the NCATS MIPE library collection: Karpas25_ECACC cell viability assay (AID 1918968; further: nearly all actives have a fitted effect of over 35% in size; further: potency means the concentration at half of the fitted maximal effect)
Outline: as §1

[5] = Quantitative High-Throughput drug screen in 47 multiple myeloma cell lines against the NCATS MIPE library collection: KMS27_JCRB cell viability assay (AID 1918970); further: nearly all actives have a fitted effect of over 30% in size; further: potency means the concentration at half of the fitted maximal effect
Outline: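 Myeloma cells (500 per well) were exposed to MIPE 4.0 compounds for 48 h at 37 °C, 5% CO2; viability was read as ATP luminescence with CellTiter-Glo, normalized to DMSO-only (100%) and media-only (0%) wells.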

[6] = Quantitative High-Throughput drug screen in 47 multiple myeloma cell lines against the NCATS MIPE library collection: KMS12BM_JCRB cell viability assay (AID 1918971); further: nearly all actives have a fitted effect of over 35% in size; further: potency means the concentration at half of the fitted maximal effect
Outline: (§3)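 Luminescent ATP measurement with CellTiter-Glo gives viability, scaled between DMSO-only wells (100%) and media-only wells (0%). Cells, 500 per well, faced library compounds for 48 hours at 37C.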

[7] = Quantitative High-Throughput drug screen in 47 multiple myeloma cell lines against the NCATS MIPE library collection: KMS12PE_JCRB cell viability assay (AID 1918972); further: nearly all actives have a fitted effect of over 30% in size; further: potency means the concentration at half of the fitted maximal effect
Outline: as §2

[8] = Quantitative High-Throughput drug screen in 47 multiple myeloma cell lines against the NCATS MIPE library collection: NCIH929_DSMZ cell viability assay (AID 1918978); further: nearly all actives have a fitted effect of over 35% in size; further: potency means the concentration at half of the fitted maximal effect
Outline: (§4)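 Cells were exposed to library compounds for 48 hours, after which ATP was measured by CellTiter-Glo. Signal was taken as median relative luminescence units.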

[9] = Quantitative High-Throughput drug screen in 47 multiple myeloma cell lines against the NCATS MIPE library collection: MM1S_ATCC cell viability assay (AID 1918980); further: nearly all actives have a fitted effect of over 45% in size; further: potency means the concentration at half of the fitted maximal effect
Outline: as §4

[10] = Quantitative High-Throughput drug screen in 47 multiple myeloma cell lines against the NCATS MIPE library collection: MM1R_ATCC cell viability assay (AID 1918981); further: nearly all actives have a fitted effect of over 35% in size; further: potency means the concentration at half of the fitted maximal effect
Outline: as §4

[11] = Quantitative High-Throughput drug screen in 47 multiple myeloma cell lines against the NCATS MIPE library collection: LP1_DSMZ cell viability assay (AID 1918982); further: nearly all actives have a fitted effect of over 35% in size; further: potency means the concentration at half of the fitted maximal effect
Outline: as §4

[12] = Quantitative High-Throughput drug screen in 47 multiple myeloma cell lines against the NCATS MIPE library collection: KMS28PE_JCRB cell viability assay (AID 1918983); further: nearly all actives have a fitted effect of over 35% in size; further: potency means the concentration at half of the fitted maximal effect
Outline: as §4

[13] = Quantitative High-Throughput drug screen in 47 multiple myeloma cell lines against the NCATS MIPE library collection: L363_DSMZ cell viability assay (AID 1918984); further: nearly all actives have a fitted effect of over 40% in size; further: potency means the concentration at half of the fitted maximal effect
Outline: as §4

[14] = Quantitative High-Throughput drug screen in 47 multiple myeloma cell lines against the NCATS MIPE library collection: OCIMY1_PLB cell viability assay (AID 1918979); further: nearly all actives have a fitted effect of over 35% in size; further: potency means the concentration at half of the fitted maximal effect
Outline: as §4

[15] = Quantitative High-Throughput drug screen in 47 multiple myeloma cell lines against the NCATS MIPE library collection: KMS20_JCRB cell viability assay (AID 1918973); further: nearly all actives have a fitted effect of over 45% in size; further: potency means the concentration at half of the fitted maximal effect
Outline: as §1

[16] = Quantitative High-Throughput drug screen in 47 multiple myeloma cell lines against the NCATS MIPE library collection: KMS26_JCRB cell viability assay (AID 1918975); further: nearly all actives have a fitted effect of over 45% in size; further: potency means the concentration at half of the fitted maximal effect
Outline: as §3

[17] = Quantitative High-Throughput drug screen in 47 multiple myeloma cell lines against the NCATS MIPE library collection: MMM1_PLB cell viability assay (AID 1918976)
Outline: as §4

[18] = Quantitative High-Throughput drug screen in 47 multiple myeloma cell lines against the NCATS MIPE library collection: MOLP8_DSMZ cell viability assay (AID 1918977); further: nearly all actives have a fitted effect of over 45% in size; further: potency means the concentration at half of the fitted maximal effect
Outline: as §4

[19] = Quantitative High-Throughput drug screen in 47 multiple myeloma cell lines against the NCATS MIPE library collection: JJN3_DSMZ cell viability assay (AID 1918966; further: potency means the concentration at half of the fitted maximal effect; nearly all actives have a fitted effect of over 50% in size)
Outline: as §1

[20] = Quantitative High-Throughput drug screen in 47 multiple myeloma cell lines against the NCATS MIPE library collection: KMS21BM_JCRB cell viability assay (AID 1918974); conditions: ATP luminescence, 48 h; viability: at 45.8 µM (top of the series) unless noted; further: potency means the concentration at half of the fitted maximal effect
Outline: as §1

Compound	Potency [1]	Potency [2]	Potency [3]	Potency [4]	Potency [5]	Potency [6]	Potency [7]	Potency [8]	Potency [9]	Potency [10]	Potency [11]	Potency [12]	Potency [13]	Potency [14]	Potency [15]	Potency [16]	Potency [17]	Potency [18]	Potency [19]	Potency [20]
OCCn1cc(-c2cnc3nnn(Cc4ccc5ncccc5c4)c3n2)cn1	inactive	inactive	inactive	14.8 µM (active)	inactive	18.7 µM (active)	20.9 µM (active)	inactive	9.35 µM (active)	18.7 µM (active)	inactive	inactive	inactive							
O=C1CCC(N2C(=O)c3ccccc3C2=O)C(=O)N1 (configuration not stated)	inactive	inactive	inactive	inactive	inactive	18.7 µM (active)	inactive	inactive			inactive			inactive						
CC(C)C[C@H](NC(=O)[C@@H](O)[C@H](N)Cc1ccccc1)C(=O)O	inactive		20.9 µM (active)	20.9 µM (active)	inactive	23.5 µM (active)	inactive	20.9 µM (active)	18.7 µM (active)	20.9 µM (active)	20.9 µM (active)	20.9 µM (active)			11.8 µM (active)	23.5 µM (active)	20.9 µM (active)	20.9 µM (active)		
O=c1ncn2nc(Sc3ccc(F)cc3F)ccc2c1-c1c(Cl)cccc1Cl	inactive			14.8 µM (active)	18.7 µM (active)			18.7 µM (active)		16.6 µM (active)		inactive	18.7 µM (active)	inactive						
CC(C[N+](C)(C)C)OC(N)=O (configuration not stated)	inactive		inactive				inactive	inactive	inactive	inactive	inactive					inactive		inactive		
Cc1n[nH]c(C)c1Cc1sc2c(c1C(=O)N1C[C@H](O)CO1)c(=O)n(C)c(=O)n2CC(C)C	inactive		inactive	inactive		2.64 µM (active)		inactive	11.8 µM (active)	inactive		16.6 µM (active)	inactive	inactive				0.935 µM (active)		
Clc1ccc(Nc2nnc(Cc3ccncc3)c3ccccc23)cc1	inactive				inactive		inactive	11.8 µM (active)	18.7 µM (active)		11.8 µM (active)	20.9 µM (active)	inactive				18.7 µM (active)			
NC(=O)c1cnccn1	inactive			inactive	inactive			inactive		inactive	inactive	inactive	inactive	inactive						
Cc1ccc(NC(=O)c2cccc(C(C)(C)C#N)c2)cc1Nc1ccc2ncn(C)c(=O)c2c1		14.8 µM (active)		13.2 µM (active)	1.05 µM (active)		5.9 µM (active)		6.62 µM (active)	6.62 µM (active)		11.8 µM (active)		0.264 µM (active)			16.6 µM (active)		18.7 µM (active)	
COc1nc(-c2ccc3c(c2)OCO3)n(-c2ccc(NC(=O)CSc3ccccc3)cc2)n1	inactive		inactive	inactive	inactive		inactive	inactive		inactive	inactive	14.8 µM (active)		inactive		11.8 µM (active)				
O=c1[nH]cnc2[nH]ncc12	inactive		inactive	inactive	inactive			inactive		inactive	inactive	inactive			inactive			inactive		
OC[C@H](Cc1ccccc1)Nc1nc(Oc2ccc3c(c2)CCC3)nc2c1ncn2Cc1ccc(-c2ccccc2)cc1	inactive						inactive			inactive		inactive						inactive		
N=c1nc(N2CCCCC2)cc(N)n1O	inactive		inactive	26.4 µM (active)	inactive		inactive		inactive	inactive	inactive	inactive								
Nc1nc2[nH]cc(CCc3ccc(C(=O)N[C@@H](CCC(=O)O)C(=O)O)cc3)c2c(=O)[nH]1		0.743 µM (active)	6.62 µM (active)	inactive	18.7 µM (active)	20.9 µM (active)	1.32 µM (active)	inactive		inactive	inactive	inactive		inactive	inactive	inactive	2.09 µM (active)		9.35 µM (active)	
O=C(O)[C@@H](c1ccc(OCc2ccc3ccccc3n2)cc1)C1CCCC1		inactive	inactive	inactive	inactive	inactive	inactive	inactive	inactive		inactive	inactive	inactive	inactive	inactive	0.0012 µM (active)		inactive		
CCN(c1ccccc1)c1cc(NC)[n+](C)c(C)n1	inactive		inactive		6.62 µM (active)			inactive		16.6 µM (active)	inactive	inactive						2.09 µM (active)		0.372 µM (active)
CCCCCCCc1ccc(CCc2cccc(O)c2C(=O)O)cc1	inactive			20.9 µM (active)			inactive			8.33 µM (active)	16.6 µM (active)	inactive	inactive	inactive			14.8 µM (active)			
